Assay in all cases: NCI-60 one-dose screen, 48 h (100 = growth as untreated, 0 = no growth, -100 = all killed)
One assay relates to SK-MEL-2 melanoma. To be noted: 10 µM.
Another assay has as its system EKVX NSCLC. The settings on record: 10 µM unless noted.
A further assay relates to SN12C renal. The settings on record: 10 µM unless noted.
In a further assay the test system is UO-31 renal. The settings on record: 10 µM unless noted.
For the next assay, the system named is TK-10 renal. To be noted: 10 µM unless noted.
For the next assay, the system named is ACHN renal. The settings on record: 10 µM unless noted.
Another assay has as its system CAKI-1 renal. The settings on record: 10 µM unless noted.
Another assay has as its system CCRF-CEM leukemia. The settings on record: 10 µM unless noted.
The next assay deals with MOLT-4 leukemia. The settings on record: 10 µM unless noted.
A further assay deals with SR leukemia. The settings on record: 10 µM unless noted.
The test system of a further assay is RPMI-8226 leukemia. To be noted: 10 µM unless noted.
The subject of a further assay is OVCAR-8 ovarian. To be noted: 10 µM unless noted.
The next assay relates to OVCAR-5 ovarian. To be noted: 10 µM unless noted.
The next assay concerns OVCAR-4 ovarian. The settings on record: 10 µM unless noted.
The next assay deals with SK-OV-3 ovarian. To be noted: 10 µM unless noted.
For a further assay, the system named is IGROV1 ovarian. The settings on record: 10 µM unless noted.
Another assay relates to OVCAR-3 ovarian. To be noted: 10 µM unless noted.
Another assay relates to HS 578T breast. The settings on record: 10 µM.
A further assay relates to NCI/ADR-RES ovarian. To be noted: 10 µM unless noted.
A further assay relates to A498 renal. To be noted: 10 µM unless noted.

This is part of a sample that, as a whole, favours compounds with a hit. Of some 83,000 tested, about 20% had one in any assay.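 Negative percent growth values reflect cell death: -40 means 40% of the cells present at the start died, and -100 means all died.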 Unmarked numbers belong to inactive results. Active and inactive are the calls of the source. Rule for the calls: active = growth percent below 10; inactive = the rest.

`Nc1c(C(=O)c2ccccc2)sc2nc(-c3cccs3)cc(-c3cccs3)c12`: the growth in the assay with SK-MEL-2 melanoma is 40.9%; in the assay on EKVX NSCLC it was 62.2%; with SN12C renal it was 59.5%; in the assay with UO-31 renal, 60.5%; in the assay with TK-10 renal, 81.6%; with ACHN renal, 55.7%. Besides, the growth with CAKI-1 renal was 50.5%; with CCRF-CEM leukemia, 40.1%; in the assay on MOLT-4 leukemia, 44.8%; with SR leukemia, 24.4%; in the assay on RPMI-8226 leukemia, 57.7%; in the assay on OVCAR-8 ovarian, 54.8%. Further, the growth in the assay with OVCAR-5 ovarian was 84.5%; in the assay on OVCAR-4 ovarian it was 62.6%; with SK-OV-3 ovarian, 46%; with IGROV1 ovarian, 66.3%; in the assay on OVCAR-3 ovarian, 11.9%; with HS 578T breast it was 53.4%. In the assay on NCI/ADR-RES ovarian, the growth was 24.4%.

Take `CC(=O)Oc1ccccc1C(=O)N=C1[Se]CCN1C(=O)c1ccccc1OC(C)=O`: the growth is -18.4% (active) in the assay on SK-MEL-2 melanoma; -39% (active) in the assay with EKVX NSCLC; -30% (active) in the assay on SN12C renal; -91% (active) in the assay on UO-31 renal; -72.3% (active) with TK-10 renal; -91.5% (active) in the assay with ACHN renal. Besides, the growth is -97.7% (active) with CAKI-1 renal; 18.6% in the assay with CCRF-CEM leukemia; 6.05% (active) with MOLT-4 leukemia; 24% in the assay with SR leukemia; 12.1% in the assay on RPMI-8226 leukemia; -12.1% (active) with OVCAR-8 ovarian. Also, the growth in the assay with OVCAR-5 ovarian was -12.4% (active); in the assay on OVCAR-4 ovarian it was -2.68% (active); in the assay on SK-OV-3 ovarian it was -30.6% (active); with IGROV1 ovarian it was -15.1% (active); in the assay on OVCAR-3 ovarian it was -74.2% (active); with HS 578T breast, -14.9% (active). Also, the growth in the assay on NCI/ADR-RES ovarian was -6.15% (active).

With `CCN1CCN(c2cc(C)nc(N(CCCNc3ccnc4cc(Cl)ccc34)Cc3ccc4c(c3)OCO4)n2)CC1`, the growth in the assay on SK-MEL-2 melanoma was -67.9% (active); with EKVX NSCLC, 42.3%; with SN12C renal, 34.6%; in the assay with UO-31 renal, -81.9% (active); in the assay on TK-10 renal, -58.2% (active); in the assay on ACHN renal, -0.628% (active). The growth was 27.8% in the assay with A498 renal; -18.1% (active) with CCRF-CEM leukemia; -15.9% (active) in the assay on MOLT-4 leukemia; -40.3% (active) in the assay on SR leukemia; -49.6% (active) in the assay on RPMI-8226 leukemia; 9.03% (active) with OVCAR-8 ovarian. Further, the growth is 50.2% in the assay on OVCAR-5 ovarian; 27.7% with OVCAR-4 ovarian; 72.1% with SK-OV-3 ovarian; 5.03% (active) with IGROV1 ovarian; -26.9% (active) with OVCAR-3 ovarian; -27.1% (active) in the assay with HS 578T breast. Besides, in the assay with NCI/ADR-RES ovarian, the growth was 14.2%.

In the case of `COC(=O)[C@]12CC[C@@H](C)[C@H](C)[C@@H]1C1=CC[C@@H]3[C@@]4(C)C(C=O)=C[C@@](C)(COS(C)(=O)=O)C4=CC[C@@]3(C)[C@]1(C)CC2`, the growth with SK-MEL-2 melanoma is -40.3% (active); with EKVX NSCLC, -39.2% (active); in the assay on SN12C renal, -37.8% (active); with UO-31 renal, -93.8% (active); in the assay on TK-10 renal it was -54.7% (active); in the assay with ACHN renal, -82.8% (active). Also, the growth with CAKI-1 renal was -43.9% (active); in the assay on CCRF-CEM leukemia, -1.17% (active); in the assay on MOLT-4 leukemia it was 0.901% (active); with SR leukemia, -15.6% (active); with RPMI-8226 leukemia, -4.75% (active); in the assay on OVCAR-8 ovarian, -12% (active). The growth with OVCAR-5 ovarian is -35.9% (active); in the assay with OVCAR-4 ovarian it was -61.1% (active); with SK-OV-3 ovarian it was 17.1%; in the assay with IGROV1 ovarian, -24.1% (active); in the assay on OVCAR-3 ovarian, -85.7% (active); in the assay on HS 578T breast, -24.1% (active). Besides, the growth in the assay on NCI/ADR-RES ovarian was -25.4% (active).

With `C=C1C(=O)O[C@H]2[C@H]1CC/C(CNC(=O)c1cc3cc(OC)ccc3[nH]1)=C\CC[C@@]1(C)O[C@@H]21`, the growth in the assay on SK-MEL-2 melanoma was -42.7% (active); in the assay on EKVX NSCLC, -55.9% (active); with SN12C renal, -38.5% (active); in the assay on UO-31 renal, -75.8% (active); in the assay with TK-10 renal, -83% (active); with ACHN renal, -76.2% (active). Besides, the growth in the assay on CAKI-1 renal was -74.1% (active); in the assay with MOLT-4 leukemia it was -31% (active); with SR leukemia, -0.374% (active); with RPMI-8226 leukemia it was -38.4% (active); in the assay with OVCAR-8 ovarian, -16.4% (active); in the assay on OVCAR-5 ovarian, -20.4% (active). Also, the growth with OVCAR-4 ovarian is -3.23% (active); in the assay with SK-OV-3 ovarian it was 59.3%; with IGROV1 ovarian it was -19.8% (active); in the assay with OVCAR-3 ovarian, -90.7% (active); with HS 578T breast it was -1.38% (active); with NCI/ADR-RES ovarian, 54.3%.

`Cc1cc2c(-c3nc4ccccn4c3NC3CCCCC3)c(O)c(O)cc2c(O)c1-c1c(C)cc2c(-c3nc4ccccn4c3NC3CCCCC3)c(O)c(O)cc2c1O`: the growth was 38.9% with SK-MEL-2 melanoma; 27.1% with EKVX NSCLC; 33% in the assay on SN12C renal; 35.3% in the assay with UO-31 renal; 27.5% with TK-10 renal; 18.8% in the assay on ACHN renal. Also, the growth in the assay with A498 renal was 71.4%; in the assay on CCRF-CEM leukemia, 23.5%; in the assay on MOLT-4 leukemia it was 43.6%; in the assay on SR leukemia, 25.8%; in the assay on RPMI-8226 leukemia, 31.6%; in the assay on OVCAR-8 ovarian, 34.4%. Further, the growth was 33.7% with OVCAR-5 ovarian; 27.4% in the assay with OVCAR-4 ovarian; 41.5% with SK-OV-3 ovarian; 36.2% with IGROV1 ovarian; 32.4% in the assay on OVCAR-3 ovarian; 21.9% in the assay with HS 578T breast. Moreover, the growth in the assay on NCI/ADR-RES ovarian was 71.9%.

With `CCCCCCCC(=O)SCC/C=C/[C@@H]1CC(=O)NCc2nc(co2)C2=N[C@@](C)(CS2)C(=O)N[C@@H](C(C)C)C(=O)O1`, the growth in the assay with SK-MEL-2 melanoma was -3.78% (active); in the assay on EKVX NSCLC, 16.2%; with SN12C renal, 12.6%; in the assay with UO-31 renal it was -13.5% (active); with TK-10 renal, -18.6% (active); in the assay with ACHN renal it was -27.5% (active). For the same compound, the growth is -50.8% (active) in the assay with CAKI-1 renal; 19.3% in the assay on CCRF-CEM leukemia; 3.84% (active) in the assay with MOLT-4 leukemia; 10.7% in the assay on SR leukemia; 3.09% (active) with RPMI-8226 leukemia; 0.95% (active) in the assay on OVCAR-8 ovarian. The growth in the assay with OVCAR-5 ovarian is -5.93% (active); with OVCAR-4 ovarian, 12.2%; with SK-OV-3 ovarian, -12.7% (active); in the assay with IGROV1 ovarian, -23.2% (active); in the assay with OVCAR-3 ovarian it was -45.6% (active); in the assay on HS 578T breast, 4.63% (active). For the same compound, the growth with NCI/ADR-RES ovarian was 5.57% (active).

In the case of `CC(C)=CCc1cc2c(cc1O)C1=C(C(=O)C3=C(C1=O)S(=O)(=O)CCN3)C(C=C(C)C)O2` (stereo not given), the growth in the assay on SK-MEL-2 melanoma is -53.9% (active); in the assay on EKVX NSCLC it was -26.1% (active); in the assay on SN12C renal, -36.7% (active); with UO-31 renal, -2.94% (active); with TK-10 renal, 7.58% (active); in the assay with ACHN renal, -22.1% (active). The growth in the assay with A498 renal is -70% (active); in the assay on CCRF-CEM leukemia it was 1.85% (active); in the assay with MOLT-4 leukemia, -38.2% (active); in the assay with SR leukemia, 2.02% (active); in the assay with RPMI-8226 leukemia, 9.78% (active); with OVCAR-8 ovarian it was -5.83% (active). In addition, the growth in the assay on OVCAR-5 ovarian is -72.4% (active); in the assay on OVCAR-4 ovarian, -98.2% (active); in the assay on SK-OV-3 ovarian, -3.23% (active); in the assay on IGROV1 ovarian, -30.6% (active); in the assay with OVCAR-3 ovarian, 0.0791% (active); in the assay with HS 578T breast, 11.1%.

For the origin of these results see PubChem BioAssay (NCI).
